Screening data (PubChem BioAssay)
In the library only some 7.1% were active in any assay of this set; here they are far more common.
SW480 rereplic = DNA re-replication induction in SW480 cells; 1.8% of 340,000 active; SW480 DNA re-replication, Hoechst DNA content imaging, 48 h; Potency, µM (doses to about 46.1 µM), for the others: at the highest dose re-replication activation, hits mostly activators; note: % of control where 0% means no effect; nearly all actives have a fitted effect of over 55% in size
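Hoechst fluorescence of nuclei (405 nm excitation, 500-530 nm emission) measured by plate-scanning imager after 48 hr compound exposure at 37 C; re-replication scored as increased number of nuclei with elevated intensity.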
ELG1 genotoxic = induces genotoxicity in HEK293T cells with luciferase-tagged ELG1. 1.3% of 330,000 active. Potency, µM (titrated, usually from 46 µM), for the others: at the top dose activity change, positive = activation, actives largely listed as activators. HEK293T ELG1-luciferase reporter, luminescence, 16 h. AID 504466; note: % of control where 0% means no effect; nearly all actives have a fitted effect of over 60% in size
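Genotoxic stress is detected as increased luminescence from luciferase-tagged ELG1 in HEK293T cells, measured with ONE-Glo after a 16 hr treatment at 37 °C.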
MCF10A rerep = inducers of DNA re-replication in MCF 10A breast cells | MCF 10A DNA re-replication, Hoechst nuclear intensity, 48 h | Potency, µM (titrated, usually from 46.1 µM), inactives show at the highest dose activity, positive = re-replication, usual class: activators | 2.9% of 350,000 active | AID 624296; note: % of control where 0% means no effect; nearly all actives have a fitted effect of over 50% in size
AT treatment = potential ataxia-telangiectasia treatments restoring KAP-1 phosphorylation. AID 485349. 0.19% of 320,000 active. Potency, µM (series often up to 57.5 µM), for the others: at the highest dose activation, hits mostly activators. F2112 A-T fibroblasts, KAP-1 phosphorylation AlphaLISA; neocarzinostatin DNA damage 30 min before lysis; note: % of control where 0% means no effect; nearly all actives have a fitted effect of over 45% in size
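ATM-like activity read as KAP-1 phosphorylation via AlphaLISA donor/acceptor antibody pairs after lysis and 6 hr at 25C. Cells were ATM-null patient fibroblasts (F2112, hTERT), dosed 60 min, then exposed to the DSB inducer NCS for 30 min.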
ELG1 repair inh = blocks ELG1-dependent DNA repair in HEK293T cells; Potency, µM (series often up to 46.1 µM), inactives show top-dose activity change, negative = inhibition, usual class: inhibitors; HEK293T ELG1-luciferase reporter, luminescence, 16 h; DNA damage induced by 5-fluorouridine; 2.3% of 330,000 active; note: % is set by controls: 0 for no effect and ±100 for the full control effect; nearly all actives have a fitted effect of over 55% in size
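DMSO vehicle served as the neutral condition. Each well held 2,000 cells given 5-fluorouridine plus compound; after 16 hr at 37 °C/5% CO2, ONE-Glo was added and luciferase measured 30 min later.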
p53 reactivation = restores transcriptional activity of mutant p53; Potency, µM (series often up to 92.2 µM), for inactives: top-dose activity change, positive = activation, usual class: activators; AID 504706; H1299 p53-A138V BP100-luciferase reporter, luminescence, 24 h; 0.063% of 320,000 active; note: % of control where 0% means no effect; nearly all actives have a fitted effect of over 45% in size
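p53-null H1299 cells stably carrying temperature-sensitive p53-A138V and a BP100-luciferase reporter were pinned with compounds (4-point, 1:5 series) and held 24 hrs at 37 deg C. Luminescence was read 10 min after detection reagent.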
* marks the source's active call; other numbers are inactive results; u = inconclusive; x = no result shown; [ ] = another dose, or the depositor's remark. Calls come from the whole dose curve; as a rule, active = well fitted curve in the direction sought with a large enough effect; inconclusive = small, poorly fitted or top-dose-only effect, or another doubt; inactive = no such curve, though single readings can be large; an effect the other way counts as inactive or inconclusive. Potency is the fitted concentration of half-maximal effect.

SMILES	SW480 rereplic	ELG1 genotoxic	MCF10A rerep	AT treatment	ELG1 repair inh	p53 reactivation
COc1cc(CN2CCN(c3cccc(C)c3C)CC2)cc(OC)c1O	-5.7%	-3.3%	10.6%	0.3%	0.1%	0.5%
Cc1cccc(NC(=O)Cn2c(=O)n(Cc3ccco3)c(=N)c3c4c(sc32)COC(C)(C)C4)c1	-1.4%	-6.5%	9.7%	5.4%	u	-8.2%
Cc1cc(NCCCN2CCOCC2)n2ncc(-c3ccccc3)c2n1	-3.8%	9.2µM*	4.6%	-0.1%	u	u
COc1ccc(NC(=O)c2ccc(NC(=O)c3cccs3)cc2)cc1	11.8%	20.6µM*	10.0%	0.0%	u	-3.5%
Cc1cc(=O)n2c3ccccc3n(CC(O)CN3CCC(C)CC3)c2c1C#N (stereo unspecified)	1.3µM*	0.2%	8.1%	-3.0%	18.5%	-8.2%
Cc1ccc(/C=c2/sc3n(c2=O)CCCN=3)o1	0.8%	u	6.8%	-7.3%	u	u
COc1cc2c(cc1OC)C(=O)N1[C@H]3c4cc(Cl)ccc4OC[C@@H]3[C@H](c3ccccc3)[C@]1(C)C(=O)N2	u	-1.4%	9.2µM*	-0.7%	u	-2.3%
Cc1cccc(Nc2n[nH]c(C)c2[N+](=O)[O-])c1	-2.8%	5.8µM*	0.3%	x	u	u
Cc1ccc(Nc2nc(NCc3ccco3)c3ccccc3n2)cc1	u	-16.3%	u	-0.5%	u	1.2%
Oc1cc(-c2ccc(N3CCCCC3)nc2)cc2cccnc12	0.82µM*	18.3µM*	u	-15.4%	u	u
COc1cc(OC)nc(Oc2ccccc2/C=N/O)n1	0.6%	x	8.9%	x	x	x
CCOc1ccccc1C=C1SC(=S)N(CC)C1=O	-4.3%	x	2.4%	x	x	x
CN[C@@H]1CC[C@H](c2ccc(Cl)c(Cl)c2)c2ccccc21	u	-2.5%	u	-4.4%	4.2%	-2.0%
CCc1cc2cc(C)ccc2nc1SCC(=O)N1CC(=O)Nc2ccccc21	10.1%	-2.9%	u	7.4%	u	-2.3%
COC(=O)CCC(=O)Nc1sc(C)c(C)c1C(N)=O	-4.7%	1.6%	-0.8%	1.5%	13.5%	15.1%
COC(=O)Nc1ccc(S(=O)(=O)N2CCCc3ccccc32)cc1	1.64µM*	-1.8%	8.2µM*	-6.0%	1.4%	11.6%
Cc1ccc(S(=O)(=O)N2CCCc3cc(NC(=O)c4c(F)cccc4F)ccc32)cc1	-3.4%	-2.1%	4.1%	-0.8%	23.1µM*	-1.9%
Clc1ccc(Cn2c(/C=C/c3ccco3)nc3ccccc32)cc1	16.3%	14.2%	20.6µM*	-0.3%	u	u
CCOc1ccc(-c2nnc3n2N=C(c2ccc(OC)cc2)CS3)cc1	2.5%	8.1%	11.8%	-3.5%	u	-2.4%
COC(=O)CCC(=O)NC(=S)Nc1sc(C)c(C)c1C(N)=O	u	17.6%	1.16µM*	-1.0%	-0.2%	2.8%
O=C(/C=C/c1ccncc1)c1ccc(NC(=O)c2ccccc2F)cc1	4.11µM*	-16.0%	3.66µM*	5.5%	u	-28.3%
O=C(NC1CCCCC1)C(c1ccncc1)N(C(=O)c1csnn1)c1ccc(F)cc1 (stereo unspecified)	u	0.2%	-25.8%	0.9%	8.6%	6.8%
COc1ccc(C(=O)c2ccc(Cl)cc2)c(OC)c1OC	0.5%	x	5.2%	x	x	x
O=C(Nc1cccc2ncccc12)c1ccc(OCc2ccccc2)cc1	-32.5%	-8.3%	1.46µM*	-1.3%	u	3.9%
CCNC(=S)N(CCc1c(C)[nH]c2ccc(Cl)cc12)Cc1cccnc1	1.7%	-1.6%	u	u	0.4%	u
SMILES	SW480 rereplic	ELG1 genotoxic	MCF10A rerep	AT treatment	ELG1 repair inh	p53 reactivation
CC1(C)N=C(N)N=C(N)N1c1cccc(CN)c1	-5.9%	2.9%	-0.2%	28.2µM*	1.7%	12.0%
CC(=O)N/C(N)=N/c1nc(=O)c2ccccc2s1	14.2%	18.3µM*	1.1%	-1.4%	u	9.3%
CN(Cc1cn[nH]c1-c1ccc2c(c1)OCO2)C1CCOCC1	-1.2%	-0.4%	1.3%	5.0%	11.8%	-1.0%
COc1ccc(NC(=O)N(Cc2cc3cc(OC)ccc3[nH]c2=O)CC2CCCO2)cc1 (stereo unspecified)	0.6%	-5.9%	7.0%	1.8%	10.3µM*	-9.4%
Cc1nn(Cc2c(F)c(F)c(F)c(F)c2F)c(C)c1NC(=O)c1c(-c2ccccc2)nn(-c2ccccc2)c1C	5.5%	-8.8%	23.1µM*	-3.6%	u	-1.4%
CCN(C(=O)c1cc2ccccc2oc1=O)c1ccccc1	-5.0%[9.22 µM]	9.2µM*	0.9%	x	u	21.9%
CCOC(=O)N1CCc2c(sc(NC(=O)CCS(=O)(=O)c3ccccc3)c2C(N)=O)C1	-10.4%	-5.9%	u	-22.6%	6.3%	-0.7%
CCOC(=O)N1CCN(C(=O)c2cc3n(n2)C(C(F)(F)F)CC(c2ccc4c(c2)OCO4)N3)CC1 (stereo unspecified)	-6.8%	-3.2%	0.4%	4.8%	-1.2%	3.3%
CC(=O)Nc1ccc(S(=O)(=O)NCCOc2ccc(Cl)cc2C)cc1	5.0%	0.3%	-11.7%	-3.4%	u	-0.8%
Cc1cc(NCc2ccccn2)n2nc(C)c(-c3ccc(Cl)cc3)c2n1	2.7%	-11.0%	u	12.0%	25.9µM*	-1.7%
COc1ccccc1C(=O)Nc1nc2cc3c(cc2s1)OCCO3	u	2.06µM*	u	8.2%	u	13.2%
COc1cccc2c(SCC(=O)N/N=C/c3ccc(O)cc3O)cc(C)nc12	7.31µM*	0.9%	14.6µM*	-5.3%	-19.7%	4.1%
Cc1cc(=O)oc2cc(OCC(=O)N3CC(C)OC(C)C3)ccc12 (stereo unspecified)	-1.6%	5.1%	-2.5%	x	-8.4%	-4.1%
COc1ccc(-c2cc(C(F)F)n3ncc(C(=O)N4CCc5ccccc5C4)c3n2)cc1	14.6µM*	-2.3%	u	1.0%	1.8%	2.0%
CCN1CCN(S(=O)(=O)c2ccc3c4c(cccc24)C(=O)N3CC)CC1	29.0%	u	u	-0.6%	u	-8.5%
CCN(CC)C(=O)[C@H]1C[C@H](CC(=O)NCc2ccc(OC)c(OC)c2)C(=O)N2CCc3c([nH]c4cc(-c5ccco5)ccc34)[C@]12C	11.0%	-13.8%	2.4%	5.1%	23.1µM*	-17.4%
